Source: PubChem BioAssay (several laboratories)
Hits are enriched below; roughly 4% of the tested compounds scored in any of these assays.
Beta cell apopt – blocks beta cell apoptosis. AID 435005. protection from apoptosis, % (no concentration beside the values). INS-1E cytokine-induced death, ATP luminescence, 48 h; percent of positive-control rescue, neutral wells zero. 0.8% of 300,000 active;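 active = Every replicate reaches about 75%, or at least half do and their mean reaches it too, limit read from the data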;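 also: 0% = cytokine-treated negative control wells and 100% = positive control rescue; higher means more ATP so stronger rescue from cytokine killing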
PAX8 inh HTS – lowers PAX8-driven luciferase in RMG-I cells; RMG-I TPO-luciferase reporter, SteadyGlo, 24 h; inhibition, % at 12.6 µM; 1.2% of 360,000 active;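 active = mean replicate inhibition at least 60% with every replicate also reaching 60%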;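 also: luciferase light reporting Pax8 driven TPO promoter activity; plate controls were median of neutral control wells for no effect and mitoxantrone controls for full effect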
Mdm2-MdmX inh – disrupts the human Mdm2-MdmX interaction; O15151+Q00987; SaOS-2 split-luciferase Mdm2/MdmX complementation, luminescence; inhibition, % at 8 µM; 3% of 330,000 active;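 active = inhibition of at least 50% at 8 µM in the primary screen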
Target sequence (O15151 whole entry, looked up): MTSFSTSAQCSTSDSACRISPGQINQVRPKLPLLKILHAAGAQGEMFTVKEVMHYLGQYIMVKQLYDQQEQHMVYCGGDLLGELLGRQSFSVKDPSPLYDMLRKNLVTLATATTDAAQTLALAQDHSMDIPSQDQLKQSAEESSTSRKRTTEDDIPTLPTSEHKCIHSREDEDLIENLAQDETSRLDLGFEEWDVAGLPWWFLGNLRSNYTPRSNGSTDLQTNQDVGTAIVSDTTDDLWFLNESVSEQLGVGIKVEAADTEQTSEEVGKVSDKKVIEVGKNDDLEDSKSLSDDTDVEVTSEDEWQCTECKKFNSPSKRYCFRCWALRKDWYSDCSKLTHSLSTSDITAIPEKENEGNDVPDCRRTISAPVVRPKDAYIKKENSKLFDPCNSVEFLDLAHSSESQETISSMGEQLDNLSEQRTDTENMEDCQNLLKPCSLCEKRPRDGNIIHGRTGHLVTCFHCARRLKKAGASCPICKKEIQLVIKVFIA
Target sequence (Q00987 whole entry, looked up): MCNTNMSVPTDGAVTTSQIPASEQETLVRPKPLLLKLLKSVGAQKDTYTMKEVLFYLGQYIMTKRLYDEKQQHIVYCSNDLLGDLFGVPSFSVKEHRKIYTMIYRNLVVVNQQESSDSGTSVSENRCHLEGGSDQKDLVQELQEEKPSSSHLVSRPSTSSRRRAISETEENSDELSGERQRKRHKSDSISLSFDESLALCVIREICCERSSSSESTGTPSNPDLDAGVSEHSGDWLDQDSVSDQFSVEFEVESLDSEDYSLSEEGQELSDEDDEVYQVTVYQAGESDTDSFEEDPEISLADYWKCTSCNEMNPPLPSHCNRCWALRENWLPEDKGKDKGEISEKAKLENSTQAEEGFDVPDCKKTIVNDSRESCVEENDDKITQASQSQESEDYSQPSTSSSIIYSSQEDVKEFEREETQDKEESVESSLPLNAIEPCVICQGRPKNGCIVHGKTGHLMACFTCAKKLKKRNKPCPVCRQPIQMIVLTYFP
Shn3 3UTR inh – Schnurri-3 reporter inhibition in Clone20 osteoblasts; Clone20 osteoblast Shn3 3'UTR firefly luciferase, 24 h; inhibition, % at 12.5 µM; 0.52% of 360,000 active;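 active = mean inhibition of at least 75% with every replicate also reaching 75%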;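 also: 0% = median of neutral control wells and 100% = pilot-screen positive control compound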
CSC inhib – cancer stem cell inhibition. 1.1% of 300,000 active. inhibition, % at 7.5 µM. AID 2717. cancer stem cell-like cells viability, luminescence; in the data active = inhibition above about 75%; tested in HMLE shEcad cells
Gli-Sufu block – Gli-Sufu pathway antagonism; AID 588413; Sufu-KO-LIGHT fibroblasts, Gli luciferase reporter luminescence; 0.74% of 340,000 active; inhibition, % at 5 µM;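 active = inhibition above about 55%, limit read from the data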;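 also: 0% = DMSO-treated cells and 100% = wells with medium but no cells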
Mdm2-MdmX conf – confirmation of human Mdm2/MdmX interaction inhibitors. Mdm2-MdmX binding, luminescent assay. inhibition, % at 8 µM. shares compounds with Mdm2-MdmX inh. 55% of 10,000 active; in the data active = inhibition above about 40%
FLuc counter – inhibits full-length luciferase, flagging false Mdm2/MdmX hits | shares compounds with Mdm2-MdmX inh | SaOS-2 full-length luciferase counterscreen, luminescence | AID 504607 | 77% of 6,200 active | inhibition, % at 8 µM;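 active = mean inhibition at 8 µM reaching about 37%, which flags the compound as non-specific, limit read from the data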;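 also: p53-null SaOS-2 cells with luciferase driven by a doxycycline-inducible promoter; compound on cells about two nights before reading with doxycycline added after day one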
Active calls of the source: *.

For CCCCSc1nc(SCC(=O)NCc2ccco2)c2c3c(sc2n1)COC(C)(CC)C3 (stereo unspecified) the results were Beta cell apopt 8.0, PAX8 inh HTS 26.5, Mdm2-MdmX inh 7.0, Shn3 3UTR inh 32.7, CSC inhib 14.6 and Gli-Sufu block 12.2.
Screening C[C@H]1CN([C@@H](C)CO)C(=O)Cc2cc(NC(=O)CCCCCC(=O)Nc3ccccc3N)ccc2O[C@@H]1CN(C)S(=O)(=O)c1ccc(F)cc1 returned PAX8 inh HTS -26.7.
For COc1ccc(S(=O)(=O)Nc2ccc(-c3ccc4nnc(C)n4n3)cc2)c(OC)c1 the results were Beta cell apopt -10.9, PAX8 inh HTS 31.9, Mdm2-MdmX inh 71.4*, Shn3 3UTR inh 6.3, CSC inhib 15.5, Gli-Sufu block 17.1 and Mdm2-MdmX conf 35.9.
For O=C(CCN1C(=O)/C(=C/c2ccccc2F)SC1=S)N[C@@H](CO)Cc1ccccc1 the results were PAX8 inh HTS 46.2, Mdm2-MdmX inh 80.0*, Shn3 3UTR inh -45.6, CSC inhib 21.4, Gli-Sufu block -23.4, Mdm2-MdmX conf 36.5 and FLuc counter 54.0*.
For O=C1/C(=C/c2ccc(O)c([N+](=O)[O-])c2)SC(=S)N1Cc1ccccc1 the results were Beta cell apopt 22.6, PAX8 inh HTS 15.3, Mdm2-MdmX inh 62.1*, Shn3 3UTR inh 18.0, Gli-Sufu block 1.2, Mdm2-MdmX conf 44.9* and FLuc counter 70.5*.
Screening C/C=C/c1ccc(C2[C@H]3CNC[C@@H]2N3C(=O)Nc2ccc(C(F)(F)F)cc2)cc1 (stereo partly specified) returned PAX8 inh HTS -11.6.
COc1ccc2c(c1)c(CC(=O)Nc1nnc(C3CC3)s1)c(C)n2C(=O)c1ccc(Cl)cc1 was read as Beta cell apopt 15.0, PAX8 inh HTS 2.8, Mdm2-MdmX inh 82.8*, Shn3 3UTR inh 32.7, Gli-Sufu block 0.3, Mdm2-MdmX conf 79.8* and FLuc counter 64.8*.
COc1ccc(-c2csc(NCCc3nc4cc(Cl)c(Cl)cc4n3CCCO)n2)cc1 was read as Beta cell apopt 4.6, PAX8 inh HTS 36.3, Mdm2-MdmX inh 22.2, Shn3 3UTR inh 6.8, CSC inhib -6.2 and Gli-Sufu block 16.4.
O=C(/C=C/c1cccc([N+](=O)[O-])c1)Nc1ccc(NC(=O)c2cccs2)cc1 was read as Beta cell apopt -2.7, Mdm2-MdmX inh 85.5*, Shn3 3UTR inh 3.9, CSC inhib -7.3, Gli-Sufu block 0.2 and Mdm2-MdmX conf 3.0.
For Cc1ccc(-c2ccc([C@@H]3[C@@H](CO)N4CCCCN(C(=O)Nc5cccc(F)c5)C[C@@H]34)cc2)cc1 the results were PAX8 inh HTS -11.5.
Screening N#C/C(=C/c1cn(-c2ccccc2)nc1-c1cccc(OCc2ccc(F)cc2)c1)C(=O)NCCCn1ccnc1 returned Beta cell apopt -1.2, PAX8 inh HTS -1.0, Mdm2-MdmX inh 51.7*, Shn3 3UTR inh 8.5, CSC inhib 99.5*, Gli-Sufu block -1.5 and Mdm2-MdmX conf 29.6.
Screening N=c1n(CCN2CCOCC2)c2ccccc2n1CC(O)COc1ccccc1 (stereo unspecified) returned Beta cell apopt -3.3, Mdm2-MdmX inh 15.9, Shn3 3UTR inh 8.1 and Gli-Sufu block 31.6.
CC(C)c1cn(CC[C@@H]2CC[C@@H](NC(=O)C3CC3)[C@@H](CO)O2)nn1 was read as PAX8 inh HTS -1.2.
Screening O=C(N/N=C/c1cn(-c2cccs2)nc1-c1ccccc1)c1ccccc1O returned Beta cell apopt 7.1, PAX8 inh HTS 22.5, Mdm2-MdmX inh 62.5*, Shn3 3UTR inh 11.9, CSC inhib 23.2, Gli-Sufu block -14.8 and Mdm2-MdmX conf 15.3.
For O=C(CS(=O)c1ccc(C(F)(F)F)cc1[N+](=O)[O-])Oc1ccccc1 (stereo unspecified) the results were Beta cell apopt -26.4, PAX8 inh HTS 4.8, Mdm2-MdmX inh 51.9*, Shn3 3UTR inh -29.1, CSC inhib 76.8*, Gli-Sufu block 2.9 and Mdm2-MdmX conf 23.9.
Screening COCCNC(=O)C[C@H]1C[C@H]2c3cc(NC(=O)c4ccc5c(c4)OCO5)ccc3O[C@H]2[C@@H](CO)O1 returned PAX8 inh HTS -10.1.
Screening COc1ccc(-c2nc3cnccn3c2Nc2ccc3c(c2)OCO3)cc1 returned Beta cell apopt 1.8, PAX8 inh HTS 7.6, Mdm2-MdmX inh 53.4*, Shn3 3UTR inh 1.0, CSC inhib -9.9, Gli-Sufu block -10.4 and Mdm2-MdmX conf 6.5.
Screening CCCN(C)C[C@@H]1OCCCC[C@@H](C)Oc2ccc(NS(=O)(=O)c3c(C)noc3C)cc2C(=O)N([C@@H](C)CO)C[C@@H]1C returned PAX8 inh HTS -35.1.
`O=C(C[C@H]1C=C[C@@H](NC(=O)C2CCC2)[C@H](CO)O1)NC1CCC1` gave PAX8 inh HTS -4.2.
O=C(C[C@H]1CC[C@@H](NS(=O)(=O)c2ccc(F)cc2)[C@H](CO)O1)NCc1ccncn1 was read as PAX8 inh HTS -34.1.
Screening CC=Cc1ccc2n(c1=O)C[C@H]1[C@H](CO)[C@@H](C(=O)N(C)C)[C@@H]2N1C(=O)c1ccc(F)cc1 (mixture of isomers) returned PAX8 inh HTS -1.9.
For N=c1c(C(=O)NC2CCCC2)cc2c(=O)n3ccccc3nc2n1CC1CCCO1 (stereo unspecified) the results were PAX8 inh HTS -4.2, Mdm2-MdmX inh 11.8, Shn3 3UTR inh 2.2, CSC inhib -5.3 and Gli-Sufu block 4.0.
For C=CCC[C@@H](Cc1ccc(F)cc1)C(=O)OC[C@@H](Cc1c[nH]c2ccccc12)NC(=O)[C@H](CC=C)CC(=O)N(CCO)Cc1ccccc1 the results were Beta cell apopt -5.0, PAX8 inh HTS 101.4*, Mdm2-MdmX inh 94.2*, Shn3 3UTR inh 49.9, Gli-Sufu block 16.6 and Mdm2-MdmX conf 26.2.
For COc1cccc(C(=O)N/N=C(\C)c2ccc(NC(=O)Cc3ccccc3)cc2)c1OC the results were Beta cell apopt -1.8, PAX8 inh HTS -89.2, Mdm2-MdmX inh -16.9, Shn3 3UTR inh -5.6, CSC inhib -16.4 and Gli-Sufu block 10.4.
O=C(NC1CCCC1)C(c1ccc(F)cc1)N(Cc1ccccc1Cl)C(=O)CCl (stereo unspecified) was read as Beta cell apopt -6.0, PAX8 inh HTS 30.6, Mdm2-MdmX inh 55.2*, Shn3 3UTR inh -21.2, CSC inhib 6.9, Gli-Sufu block 6.0 and Mdm2-MdmX conf 20.5.
For C[C@@H](O)C#Cc1ccc([C@@H]2[C@H](CO)N3CCCCN(S(=O)(=O)Cc4ccccc4)C[C@@H]23)cc1 the results were PAX8 inh HTS -7.7.
